# Assay results published in the supplement of paper PMC4022240.
# ± gives the standard deviation.
# T1: HaloTag-ATRX ADD domain (163-292)
# T1 chain: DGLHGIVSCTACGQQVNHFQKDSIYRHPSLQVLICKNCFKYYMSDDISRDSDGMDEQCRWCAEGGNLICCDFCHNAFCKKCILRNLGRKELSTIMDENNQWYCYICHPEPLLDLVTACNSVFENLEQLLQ
# B1: H3 11-23 T G G Kme A P R Kme Q L A T K (peptide)
# chain: TGGKAPRKQLATK
# B2: H3 11-23 T G G Kme2 A P R K Q L A T K (peptide)
# chain: TGGKAPRKQLATK
# B3: H3 11-23 T G G Kme A P R Kme3 Q L A T K (peptide)
# chain: TGGKAPRKQLATK
# B4: H3 11-23 T G G Kme A P Rcit K Q L A T K (peptide)
# chain: TGGKAPRKQLATK
# B5: H3 11-23 T G G Kme A P Rme K Q L A T K (peptide)
# chain: TGGKAPRKQLATK
# Columns and labels:
# Experiment in all cases: peptide microarray binding signal (635 nm), min-max normalized on array (fraction of array maximum); higher = stronger binding
# Details in all cases: peptide region: H3 11-23
# [1] = target: T1, HaloTag-ATRX ADD domain (163-292)
# Method in brief: (§1)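 Binding signal is the mean intensity of triplicate spots, min-max scaled within each library. Histone 13-mer peptide–cellulose conjugates were spotted in triplicate on nitrocellulose with a Cy3 tracer and blocked overnight at 4°C. Probing lasted 1 h at 4°C, either with biotin-labelled HaloTag reader fusions (10 nM to 1 μM) and streptavidin-Alexa Fluor 647 or with rabbit histone antibodies (1:10,000 to 1:2,000) and anti-rabbit Alexa 647. An Axon GenePix 4000B read signal at 635 nm and misprints at 532 nm.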
# [2] = target: HaloTag-ING2 PHD (mouse Ing2 200-280)
# Method in brief: as §1
# [3] = target: anti-H3K4me3 antibody ab8580
# Method in brief: as §1
# [4] = target: anti-H3K9me3 antibody ab8898
# Method in brief: as §1
# [5] = peptide modifications: H3K14me1 H3K18me1, binder concentration: 1:2,000 dilution
# [6] = peptide modifications: H3K14me1 H3K18me1, binder concentration: 1:10,000 dilution
# [7] = peptide modifications: H3K14me2, binder concentration: 1:2,000 dilution
# [8] = peptide modifications: H3K14me2, binder concentration: 1:10,000 dilution
# [9] = peptide modifications: H3K14me1 H3K18me3, binder concentration: 1:2,000 dilution
# [10] = peptide modifications: H3K14me1 H3K18me3, binder concentration: 1:10,000 dilution
# [11] = peptide modifications: H3K14me1 H3R17cit, binder concentration: 1:2,000 dilution
# [12] = peptide modifications: H3K14me1 H3R17cit, binder concentration: 1:10,000 dilution
# [13] = peptide modifications: H3K14me1 H3R17me1, binder concentration: 1:2,000 dilution
# [14] = peptide modifications: H3K14me1 H3R17me1, binder concentration: 1:10,000 dilution
binder,measurement,setting,value
B1,peptide microarray binding signal,"[1]; peptide modifications: H3K14me1 H3K18me1, binder concentration: 50 nM",0.00561 ± 0.00015
same,peptide microarray binding signal,"[1]; peptide modifications: H3K14me1 H3K18me1, binder concentration: 500 nM",0.00886 ± 0.00086
same,peptide microarray binding signal,"[2]; peptide modifications: H3K14me1 H3K18me1, binder concentration: 10 nM",0.0118 ± 0.0022
same,peptide microarray binding signal,"[2]; peptide modifications: H3K14me1 H3K18me1, binder concentration: 100 nM",0.0213 ± 0.0055
same,peptide microarray binding signal,[3]; [5],0.00619 ± 0.0022
same,peptide microarray binding signal,[3]; [6],0.00611 ± 0.00051
same,peptide microarray binding signal,[4]; [5],0.00311 ± 0.00053
same,peptide microarray binding signal,[4]; [6],0.00213 ± 5.2e-05
B2,peptide microarray binding signal,"[1]; peptide modifications: H3K14me2, binder concentration: 50 nM",0.00614 ± 7.5e-05
same,peptide microarray binding signal,"[1]; peptide modifications: H3K14me2, binder concentration: 500 nM",0.0148 ± 0.0014
same,peptide microarray binding signal,"[2]; peptide modifications: H3K14me2, binder concentration: 10 nM",0.00806 ± 0.00059
same,peptide microarray binding signal,"[2]; peptide modifications: H3K14me2, binder concentration: 100 nM",0.00928 ± 0.002
same,peptide microarray binding signal,[3]; [7],0.00381 ± 0.00026
same,peptide microarray binding signal,[3]; [8],0.00331 ± 0.00013
same,peptide microarray binding signal,[4]; [7],0.00619 ± 0.00091
same,peptide microarray binding signal,[4]; [8],0.00548 ± 0.0005
B3,peptide microarray binding signal,"[1]; peptide modifications: H3K14me1 H3K18me3, binder concentration: 50 nM",0.00705 ± 0.00051
same,peptide microarray binding signal,"[1]; peptide modifications: H3K14me1 H3K18me3, binder concentration: 500 nM",0.0115 ± 0.00073
same,peptide microarray binding signal,"[2]; peptide modifications: H3K14me1 H3K18me3, binder concentration: 10 nM",0.0113 ± 0.00048
same,peptide microarray binding signal,"[2]; peptide modifications: H3K14me1 H3K18me3, binder concentration: 100 nM",0.0191 ± 0.00089
same,peptide microarray binding signal,[3]; [9],0.389 ± 0.079
same,peptide microarray binding signal,[3]; [10],0.473 ± 0.23
same,peptide microarray binding signal,[4]; [9],0.0513 ± 0.004
same,peptide microarray binding signal,[4]; [10],0.0139 ± 0.0023
B4,peptide microarray binding signal,"[1]; peptide modifications: H3K14me1 H3R17cit, binder concentration: 50 nM",0.00351 ± 0.00027
same,peptide microarray binding signal,"[1]; peptide modifications: H3K14me1 H3R17cit, binder concentration: 500 nM",0.0134 ± 0.00059
same,peptide microarray binding signal,"[2]; peptide modifications: H3K14me1 H3R17cit, binder concentration: 10 nM",0.0121 ± 0.0023
same,peptide microarray binding signal,"[2]; peptide modifications: H3K14me1 H3R17cit, binder concentration: 100 nM",0.0268 ± 0.0021
same,peptide microarray binding signal,[3]; [11],0.00151 ± 0.00025
same,peptide microarray binding signal,[3]; [12],0.00223 ± 0.00013
same,peptide microarray binding signal,[4]; [11],0.00267 ± 0.00024
same,peptide microarray binding signal,[4]; [12],0.00271 ± 0.00023
B5,peptide microarray binding signal,"[1]; peptide modifications: H3K14me1 H3R17me1, binder concentration: 50 nM",0.0069 ± 0.00032
same,peptide microarray binding signal,"[1]; peptide modifications: H3K14me1 H3R17me1, binder concentration: 500 nM",0.0148 ± 0.001
same,peptide microarray binding signal,"[2]; peptide modifications: H3K14me1 H3R17me1, binder concentration: 10 nM",0.00674 ± 0.00033
same,peptide microarray binding signal,"[2]; peptide modifications: H3K14me1 H3R17me1, binder concentration: 100 nM",0.0121 ± 0.00053
same,peptide microarray binding signal,[3]; [13],0.00587 ± 0.0018
same,peptide microarray binding signal,[3]; [14],0.0114 ± 0.0068
same,peptide microarray binding signal,[4]; [13],0.0084 ± 0.0022
same,peptide microarray binding signal,[4]; [14],0.00427 ± 0.0008
